The values that follow come from ChEMBL document CHEMBL3988442, “University of Dundee, Small-Polar-MMV Screening Library” (2021).

The campaign covered roughly 69,000 compounds. About 950 (1.4%) showed an effect of 50% or more. For the sample, strong results were picked, then their nearest neighbours and some compounds at random.

The test deals with Mycobacterium tuberculosis. Kind of test: Cornell M. t heat shock assay. Note: in the data most compounds retested in dose-response had high values. The test is classed as functional, organism-based. Set-up: dose or concentration left out as unconfirmed.
On to `Cc1nc(N2CCOCC2)nc2c1CCN(Cc1nccn1C)CC2.O=C(O)C(F)(F)F`, for which the “Percent Effect” value is on record as -4.986%.
The result for `CSc1ccc(CN2C[C@@H]3CC[C@@](O)(c4ccc(C)cn4)[C@@H]3C2)cc1` reads 28.36%; that for `Cc1nc(Nc2nccs2)cc(C2CCCN2C2CCOCC2)n1` (stereo not drawn), -17.35%.
Regarding `CO[C@H]1C[C@@H]2CN(C(=O)c3cc4cccc(F)c4[nH]3)C[C@@H]2C1`, the “Percent Effect” value is listed as 17.75%.
In the case of `CC(=O)N1N=C(c2ccccc2)OC1C(=O)NCCC1=CCCCC1` (stereo not drawn) it was -12.6%; in that of `Cc1cccc(CN2C(=O)CCC23CCNCC3)n1.O=C(O)C(F)(F)F.O=C(O)C(F)(F)F`, -5.538%; in that of `Cc1ccc(C(=O)Nc2cn[nH]c2)cc1F`, -0.1311%.
In the case of `CN1CCN(C(=O)c2cnsn2)c2cc(F)ccc21` it was 57.04%.
In the case of `CCCOc1ccccc1CN[C@@H]1CCC[C@H]1Cc1cc(C)no1.O=C(O)CC(O)(CC(=O)O)C(=O)O` it was -26.27%; in that of `CCC1CN(C(=O)c2ccc(=O)[nH]n2)CCC(=O)N1Cc1ccccc1` (stereo not drawn), 3.349%; in that of `O=C(O)C(F)(F)F.O=C(O)C(F)(F)F.c1cc(CO[C@@H]2CC[C@H]3[C@H]2OCCN3CC2CCOCC2)ccn1`, -2.91%.
`Cc1noc(C2CCN(C(=O)CCc3ccccn3)CC2)n1`: the “Percent Effect” value was 13.4%.
In the case of `CC1(c2ccccc2)CCCN(Cc2cncn2C2CC2)C1` (stereo not drawn) it was 105.6%; in that of `O=C(O)C(F)(F)F.O=C1C[C@H]2[C@H](CCN2Cc2ccccn2)N1CC1CC1`, -8.238%.
The result for `CCN(Cc1csc(C)n1)c1cccc(CO)c1` reads -22.94%; that for `COc1ccc(CN2CCC(c3cc(O)nc(C)n3)C2)c(OC)c1.O=C(O)CC(O)(CC(=O)O)C(=O)O` (stereo not drawn), -19.34%.
In the case of `CC1CCCCN1C(=O)CN1CCN(c2ccc3nncn3n2)CC1` (stereo not drawn) it was 5.269%; in that of `CNC(=O)[C@@H]1C[C@H]2CN(Cc3ccco3)C[C@H]2N1C.O=C(O)C(F)(F)F.O=C(O)C(F)(F)F`, -19.75%; in that of `Cc1cc(C)n(-c2cncc(NCCC(=O)NC(C)C)n2)n1`, -1.343%.
For `O=C(Cc1ccncc1)N1CCC2(CC1)CC(c1ccccc1)CO2.O=C(O)C(F)(F)F` (stereo not drawn), the “Percent Effect” value was 53.05%.
The result for `Cc1cc(NCc2nnc3n2CCC3)n2nc(C)c(C)c2n1` reads -14.51%.
With `CNc1ncc2c(n1)CN(Cc1ccc(Cl)cc1)C2=O`, the “Percent Effect” value was -7.307%.
For `Cc1cc(CCC2CN(CC3(O)CCCCC3)CCO2)ncn1` (stereo not drawn), the “Percent Effect” value was -44.25%.
Regarding `CCCc1nc(CNC(=O)Cc2csc(C)n2)cs1`, the “Percent Effect” value is listed as 8.263%.
The result for `CS(=O)(=O)Nc1cnn(Cc2cccc(Cl)c2)c1` reads -3.827%; that for `O=C(O)C(F)(F)F.O=C1COC2(CCN(c3ccccn3)CC2)CN1`, 64.38%.
In the case of `Cn1ccc(-c2cc(C(=O)N3CCC(C(N)=O)CC3)c3ccccn23)n1` it was 6.568%; in that of `O=C(CN1CCCC1Cn1cncn1)Nc1cccnc1` (stereo not drawn), 62.16%.
For `CS(=O)(=O)N[C@@H]1CN(C(=O)c2cccnc2)[C@@H]2CCCO[C@@H]21.O=C(O)C(F)(F)F`, the “Percent Effect” value is recorded as -22.75%.
The result for `Cc1[nH]/c(=N\C(=O)c2csc(NCC(C)C)n2)sc1C` reads 103.2%.
In the case of `CC(=O)N1C(CN2CCCC2)C[C@@H]2CN(C(=O)c3ccoc3)CC[C@@H]21.O=C(O)C(F)(F)F` (stereo partly drawn) it was -8.828%; in that of `CCC(C)[C@H](N)c1nnc(SCC(=O)Nc2cc(C)ccc2C)o1.Cl` (stereo partly drawn), -10.79%; in that of `O=C([C@H]1CCCO1)N1CCc2ncnc(NC3CC3)c2CC1`, 65.17%.
In the case of `COc1ccc(C[C@H]2CN(C(=O)c3ccc(C)nc3)CC[C@@H]2OC)cc1.O=C(O)C(F)(F)F` it was -2.913%; in that of `CC(NCCN1CCC(N(C)C)CC1)c1ccc(F)cc1N(C)C` (stereo not drawn), -14.59%.
Turning to `Cc1ccsc1CN1CCn2c(COc3cccnc3)cnc2C1C.O=C(O)C(F)(F)F.O=C(O)C(F)(F)F` (stereo not drawn), the “Percent Effect” value is 9.479%.
The result for `Cc1nccn1CCCn1cncc1-c1ccc2c(c1)CC(C)N2C.Cl` (stereo not drawn) reads 48.58%; that for `Cn1cc(N2CCC3(CCN(Cc4nccs4)C3)C2=O)cn1.O=C(O)C(F)(F)F` (stereo not drawn), -0.6336%.
The result for `CNC(=O)[C@@H]1C[C@H]2CN(Cc3nccs3)C[C@H]2N1C.O=C(O)C(F)(F)F.O=C(O)C(F)(F)F` reads -19.94%; that for `CCc1ccc(CN2Cc3nccn3CC(Cn3cncn3)C2)o1.O=C(O)C(F)(F)F` (stereo not drawn), 0.4246%; that for `O=c1cc(CN2CCCC2)nc2n1CCCN(CC1CCOCC1)C2`, -14.03%.
Turning to `O=C(Nc1ccc(Cl)cn1)c1nn(C2CCS(=O)(=O)C2)c2c1CCCC2` (stereo not drawn), the “Percent Effect” value is 11.75%.
In the case of `O=C(NCCN1CCOCC1)c1ccn(-c2ccc3ccccn23)n1.O=C(O)C(F)(F)F` it was -22.38%.
The result for `OCC(O)CN1CCc2onc(-c3ccc(C(F)(F)F)cc3)c2C1` (stereo not drawn) reads 97.28%; that for `COCCN(CCOC)C(=O)c1cn(C(C)(C)C)c2ncccc12`, 20.52%; that for `O=C(O)C(F)(F)F.O=C(O)[C@]12CCCN(C3CCOC3)C[C@H]1CN(c1nncs1)C2` (stereo partly drawn), 32.9%.
The result for `OCC1CCCN1c1cc(N2CCC(OC3CCCC3)CC2)ncn1` (stereo not drawn) reads 105.5%.
Regarding `Cc1nc(C2CCN(C)CC2)cc(N2CCOc3ccc(Cl)cc3C2)n1`, the “Percent Effect” value is reported as -13.3%.
Consider `CCC(=O)N1CCN(C(=O)Cn2cccn2)CC1`, for which the “Percent Effect” value was 62.88%.
In the case of `COCC(C)N1CCc2onc(-c3ccc(C(F)(F)F)cc3)c2C1` (stereo not drawn) it was 16.68%; in that of `CCOCCCn1c(NC(=O)c2cnn(C)c2)nc2ccccc21`, 44.67%.
The result for `Cc1sc2nc(CCN)nc(N(CCN(C)C)CC3CCCO3)c2c1C` (stereo not drawn) reads -25.67%; that for `O=C(CCN1CCCN(c2nccs2)CC1)NCC1CCCCC1`, 0.6887%; that for `Cc1ccc(N2CCO[C@H]3CN(Cc4nccs4)C[C@H]32)nn1.O=C(O)C(F)(F)F.O=C(O)C(F)(F)F`, -20.26%.
In the case of `Cc1cnc(Nc2nccnc2C2CCN(C)CC2)s1` it was 16.42%; in that of `O=C(NCCCN1CCCCC1)c1ccc(-n2ccc3ccccc32)s1`, 102.3%; in that of `COCCC(=O)N1CC[C@@H](N2CCOCC2)[C@@H]1Cc1ccccc1.O=C(O)C(F)(F)F`, -10.34%.
For the compound `CC(C)n1c2ccccc2c2c1cc(C(=O)O)n2C(=O)N(C)C`, the “Percent Effect” value was determined as 64.45%.
The result for `CC(C)c1nc2c(n1C)CCN(Cc1nc(-c3ccoc3)no1)C2` reads -1.716%; that for `CCc1nc(CN2CCCN(C(=O)c3cnc[nH]3)CC2)cs1`, 30.64%; that for `Cc1nc2c(c(NCc3ccc(-c4ccccn4)s3)n1)CCNCC2`, -21.22%.
`CCS(=O)(=O)Nc1cnn(Cc2cccc(C)c2)c1`: the “Percent Effect” value is -6.735%.
On to `CC(C)=CCN1C[C@H]2CC[C@@H]1CN(Cc1cc(=O)[nH]c(=O)[nH]1)C2`, for which the “Percent Effect” value is on record as 13.63%.
For `CCC(C)NC(=O)CS(=O)(=O)Cc1ccccc1Cl` (stereo not drawn), the “Percent Effect” value is on record as -5.393%.
On to `Cn1ccnc1CN1CCc2onc(COCC3CC3)c2C1.O=C(O)C(F)(F)F`, for which the “Percent Effect” value is recorded as 34.07%.
In the case of `Cc1cccc(OCCCNC(=O)Cn2ccc(C)cc2=O)c1` it was 9.396%; in that of `CC(=O)N1CCC(c2nccnc2Nc2ncc(C)s2)CC1`, 55.53%; in that of `CN(C)C(=O)[C@H]1CO[C@H]2CCN(c3ncc(F)cn3)C[C@H]2C1.O=C(O)C(F)(F)F`, 5.292%.
Regarding `CC(C)c1nc(N2CCC(N3CCCCCC3)CC2)c2cnn(C)c2n1`, the “Percent Effect” value came out at 94.23%.
The result for `CN(C)S(=O)(=O)N1CC[C@]2(C[C@@H](Oc3ncccc3F)CO2)C1.O=C(O)C(F)(F)F` reads 7.547%; that for `CNC(=O)c1ccc2c(c1)C1(CCN(CCOC)CC1)C(=O)N2.O=C(O)C(F)(F)F`, -17.93%; that for `Cc1cccc(CN2CCc3nnc(CO)n3CC2)n1.O=C(O)C(F)(F)F`, -11.61%.
As for `CN(Cc1ncc(C(C)(C)C)o1)CC1CCCN1c1cccnn1` (stereo not drawn), the “Percent Effect” value came out at 66%.
`Cc1ncccc1NC(=O)[C@H]1C[C@@H]2CCN(Cc3nccs3)C[C@@H]2O1.O=C(O)C(F)(F)F.O=C(O)C(F)(F)F`: the “Percent Effect” value is -3.608%.
The result for `CN(Cc1ccccc1)C(=O)CS(=O)(=O)Cc1ccc(Cl)c(Cl)c1` reads 47.42%; that for `CCn1cc(CNc2ccc(Br)c(OC)c2)cn1`, -14.65%; that for `CO[C@H]1[C@@H]2CC[C@H]1CN(c1nc(C)nc3ccsc13)C2`, 7.911%.
The result for `CN(Cc1ccncc1)Cc1nccn1Cc1ccccc1` reads 6.234%; that for `Cl.O=C(CN1CCCC1=O)N1CCC(O)(Cn2ccc3ccncc32)CC1`, 9.776%.
For `CCn1ccnc1CNCc1ccc(C)cc1OC(C)(C)C`, the “Percent Effect” value is reported as 55.22%.
The result for `CC(C)C(=O)N1CCN(C(=O)c2cc(C(C)C)on2)[C@H]2CS(=O)(=O)C[C@H]21` reads -10.22%.
In the case of `CCn1ccnc1CN1CCCC1Cn1cc(C)cn1` (stereo not drawn) it was 89.45%.
On to `CC(C)Cc1ccc(C(=O)Cn2cnnc2[S+](C)[O-])cc1` (stereo not drawn), for which the “Percent Effect” value was determined as 59.76%.
On to `CS(=O)(=O)NCCn1ccc(-c2cccs2)n1`, for which the “Percent Effect” value was 0.1994%.
The result for `CCOc1ccc2nc(CN3CCOC(CN)C3)ccc2c1` (stereo not drawn) reads 16.64%; that for `CN(C)C(=O)[C@@H]1CC[C@@H]2[C@@H](CCN2Cc2nccs2)O1.O=C(O)C(F)(F)F`, 11.33%; that for `O=C(O)C(F)(F)F.O=C(O)C(F)(F)F.O=C(c1cscn1)N1CCC2(CN(Cc3ccncc3)C2)C1`, -52.86%.
With `Cc1noc(C(C)C)c1C(=O)NCCCN1CCNCC1.Cl`, the “Percent Effect” value was 0.9177%.
In the case of `CCc1nccn1-c1cccc(C2CCCN2)n1.Cl.Cl` (stereo not drawn) it was 8.16%; in that of `CC(C)COC(=O)N1CC(=O)N(Cc2ccc(Cl)cc2)CC(O)C1` (stereo not drawn), 47.42%; in that of `CNC(=O)C1(C)CN(Cc2cn(C)c3ccc(F)cc23)CCO1` (stereo not drawn), 39.76%.
The result for `Fc1ccc(CN2CCO[C@H]3[C@H](OCc4ccncc4)CC[C@@H]32)cc1.O=C(O)C(F)(F)F.O=C(O)C(F)(F)F` reads 22.03%.
The result for `CC(=O)N(C)[C@H]1CC[C@]2(CC1)CNC(=O)c1cc(C)ccc1O2` reads 5.316%.
